Insulin prom up: MIN6 insulin promoter up-regulation; actives 0.3% (n = 190,000); MIN6 insulin promoter-GFP reporter, high-content imaging; stronger effect = higher value; z-score at 5 µM;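 active = z-score above 3 at 5 µM with at least 500 cells counted in the well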
HCT116 bCat-KO: beta-catenin-lacking colon tumor cell growth suppression. HCT116 beta-catenin knockout viability, CellTiter-Glo, 60 h; stronger effect = lower value. viability, % at 10 µM. actives 1.5% (n = 140,000). AID 818;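 active = viability at or under a set limit, the compound median less 4 SD, cut at about 6% in these data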
Insulin prom inh: TRM-6 insulin promoter activity inhibition. inhibition, % at 2 µM. TRM-6 cells (human fetal islet line), insulin promoter-eGFP reporter, imaging; reporter expression induced with tamoxifen. AID 1273. actives 0.9% (n = 130,000);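 active = inhibition above the mean plus 3 SD, with well images judged a real hit on visual review, cut at about 60% in these data, passing the limit was not always enough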
Autophagy HCS: autophagy modulation, high-content screen; MEF GFP-LC3 puncta imaging; test concentration mostly 10 µM; calls only at 10 µM (by protocol); actives 0.98% (n = 190,000); AID 463193;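 active = percentage of spot-positive cells more than 3 SD above its plate mean, without a fluorescence outlier flag or 80% toxicity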
Lmaj promast: inhibitors of Leishmania major promastigote growth; Leishmania major promastigotes, resazurin fluorescence viability; inhibition, % at 10 µM; actives 9% (n = 200,000); AID 1063; in the data active = inhibition above about 50%;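 note: promastigotes grown with compound for 44 hours at 28 °C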
HCT116 PTEN-null: growth suppressors of cells with PTEN tumor suppressor deletion | actives 1.2% (n = 140,000) | HCT116 PTEN-null viability, CellTiter-Glo, 60 h; stronger effect = lower value | viability, % at 10 µM;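 active = viability at or below a set limit, 4 SD under the median of all tested compounds, cut at about 3.7% in these data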;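 note: PTEN knockout HCT116 line with beta catenin targeted HCT116 as companion control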
Each line names hits and unclear results; the compound was inactive in the other large screens. An excerpt weighted towards active compounds, which were near 9.6% of everything screened.

Cc1ccccc1C(=O)N/N=C/c1ccsc1C	none
Cc1[nH]c(=O)c(C(=O)/C=C/c2ccccc2F)c2c1CCCC2	HCT116 bCat-KO 3.9, Lmaj promast 100, HCT116 PTEN-null 3.4 (no result: Insulin prom inh)
Cc1ccc(C(C)C)c(OCCCNCc2cccnc2)c1	Lmaj promast 87 (no result: HCT116 bCat-KO, Insulin prom inh, HCT116 PTEN-null)
COc1cc(/C=N/NC(=O)c2cccnc2)ccc1OCC(=O)Nc1c(C)cc(C)cc1C	Lmaj promast 54
O=C(c1ccccn1)c1conc1C(=O)c1ccc(Br)cc1	none
CCOC(=O)CCCc1ccc(/C(C)=N/NC(N)=S)cc1	none (no result: HCT116 bCat-KO, Insulin prom inh, Autophagy HCS, Lmaj promast, HCT116 PTEN-null)
O=C(COC(=O)c1ccc(Cl)c([N+](=O)[O-])c1)Nc1ccccc1OC(F)F	Lmaj promast 58
COc1ccc(C2(C(N)=O)CCCCC2)cc1OC	none
Cc1ccc(NC(=O)N(Cc2ccc3c(c2)OCO3)Cc2cc3cc4c(cc3[nH]c2=O)OCCO4)cc1	Autophagy HCS active
Cc1ccc([N+](=O)[O-])cc1NC(=O)CN(C(=O)c1ccccc1Cl)C1CCCCC1	none
CCOc1ccc(OCC)c(S(=O)(=O)NCCOC23CC4CC(CC(C4)C2)C3)c1	Lmaj promast 78 (no result: Insulin prom up)
O=C(Nc1ccccc1N1CCOCC1)c1cnccn1	none
CCCc1c(CC)c(=N)c2ccccc2n1C	Lmaj promast 53
O=C(NC1CC1)C1CCN(C2CCN(C(=O)CC3=CCCCC3)CC2)CC1	Lmaj promast 75 (no result: HCT116 bCat-KO, HCT116 PTEN-null)
NC(=O)[C@@H]1CC2(CC(c3cccc(NC(=O)[C@@H]4CCC(=O)N4)c3)=NO2)CN1C(=O)Cc1ccc([N+](=O)[O-])cc1 (stereo partly specified)	none (no result: HCT116 bCat-KO, Insulin prom inh, Autophagy HCS, Lmaj promast, HCT116 PTEN-null)
S=C(NCCN1CCOCC1)NC1CCCCC1	none (no result: HCT116 bCat-KO, Insulin prom inh, Autophagy HCS, Lmaj promast, HCT116 PTEN-null)
CCOC(=O)c1cnc2c(C)cccc2c1NCc1ccco1	Insulin prom inh 67.9, Lmaj promast 55.5
CN(CCOCCOc1ccc(Cl)cc1Br)Cc1ccccc1	Lmaj promast 87.2 (no result: HCT116 bCat-KO, HCT116 PTEN-null)
Brc1ccc2c(c1)OCCOCCOCCOCCOCCO2	none (no result: Insulin prom inh)
CC(NC(=O)CSc1nnc(-c2cccc(S(=O)(=O)N3CCCCC3)c2)o1)C12CC3CC(CC(C3)C1)C2 (stereo unspecified)	Lmaj promast 95.8
CCOC(=O)c1c(C)[nH]c(C(=O)CSc2ccccc2)c1C	none
Cc1cc(Cl)c(OCCCCN2CCOCC2)c(Br)c1	Lmaj promast 98
COc1ccc(CC2(CO)CCN(Cc3cnn(C)c3C)CC2)cc1	none (no result: HCT116 bCat-KO, Insulin prom inh, HCT116 PTEN-null)
COc1cccc(-c2nn(-c3ccccc3)cc2C(=O)O)c1	none
COC(=O)c1ccc(CN2CCC(CO)(Cc3cccc(OC)c3)CC2)cc1	Lmaj promast 83 (no result: HCT116 bCat-KO, HCT116 PTEN-null)
Cc1ccc2[nH]c(=O)c(CN(CCCN(C)C)C(=S)NCCc3ccccc3)cc2c1	Lmaj promast 75.7 (no result: HCT116 bCat-KO, Insulin prom inh, HCT116 PTEN-null)
CCCCC(c1nnnn1C1CCCC1)N1CCN(C(=O)c2ccco2)CC1 (stereo unspecified)	Lmaj promast 58 (no result: Insulin prom inh)
Cc1ccc(N(CC(=O)NC(C)c2ccccc2)S(=O)(=O)c2cccs2)cc1 (stereo unspecified)	Lmaj promast 89
C/C(CC(=O)Nc1ccc(Cl)c(Cl)c1)=N\NC(N)=S	Lmaj promast 62 (no result: Insulin prom up)
O=C(O)c1ccc2c(c1)N(Cc1ccc(F)cc1)C(=O)c1ccccc1S2	none (no result: HCT116 bCat-KO, HCT116 PTEN-null)
CC(Oc1ccccc1)C(=O)N=Nc1c(O)[nH]c2ccc([N+](=O)[O-])cc12 (stereo unspecified)	none (no result: HCT116 bCat-KO, Insulin prom inh, HCT116 PTEN-null)
CCOC(=O)c1sc(Nc2nc3c(OC)cccc3s2)cc1C	Lmaj promast 69
O=C(N/N=C/c1ccccc1O)c1cccc(C(F)(F)F)c1	Insulin prom up inconclusive, Lmaj promast 98
CCOCCCNC(=O)c1cc(C)nn1-c1ccccc1	none (no result: Insulin prom inh)
CCOc1ccccc1NC(=O)C1CCN(S(=O)(=O)c2c(C)noc2C)CC1	Lmaj promast 98
CC(=O)Nc1nc(-c2cc([N+](=O)[O-])cs2)cs1	Lmaj promast 74.8 (no result: HCT116 bCat-KO, Insulin prom inh, HCT116 PTEN-null)
COC(=O)CN1C(=O)C(C)=C(c2ccc(C)cc2)S1(=O)=O	none
O=C(CN1CCOCC1)Nc1ccc(C2CCCCC2)cc1	none (no result: Insulin prom inh)
COc1cc(OC)c(NC(=O)CCCn2c(=O)oc3ccccc32)cc1Cl	none
CC(C)CCOCC(=O)Oc1ccccc1C(=O)O	none (no result: Insulin prom inh)
COc1ccc(N=N/C(=C\O)C(=O)c2cccs2)cc1	Lmaj promast 69.0 (no result: HCT116 bCat-KO, HCT116 PTEN-null)
Cn1ncc(Cl)c(Oc2ccc(Cl)cc2)c1=O	none (no result: Insulin prom up)
Cn1c(=O)c(=O)n(C)c2cc([N+](=O)[O-])c([N+](=O)[O-])cc21	Lmaj promast 80 (no result: HCT116 bCat-KO, Insulin prom inh, HCT116 PTEN-null)
O=S(=O)(c1ccc(Nc2ccc(-c3ccc4c(c3)OCCO4)nn2)cc1)N1CCCC1	none (no result: Insulin prom up)
COc1cc(NC(=O)CN2C(=O)C(c3ccccc3)=NC23CCCCCC3)cc(OC)c1	none
O=C(NNc1c(Cl)cccc1Cl)c1ccno1	none (no result: HCT116 bCat-KO, Insulin prom inh, Autophagy HCS, Lmaj promast, HCT116 PTEN-null)
Cc1ccc(NC(=O)CN(c2ccc(Cl)cc2)S(=O)(=O)c2cc([N+](=O)[O-])ccc2Cl)c(C)c1	Lmaj promast 98.3 (no result: HCT116 bCat-KO, HCT116 PTEN-null)
Cc1oc(-c2ccc(Cl)cc2)nc1CS(=O)CC(=O)NCCN1CCCC1 (stereo unspecified)	none (no result: Insulin prom inh)
CC(=O)c1ccc(N2CCN(CC(O)COCc3ccco3)CC2)cc1 (stereo unspecified)	none (no result: HCT116 bCat-KO, Insulin prom inh, HCT116 PTEN-null)
O=C(CNS(=O)(=O)c1ccc2ccccc2c1)OCC(=O)c1ccc(Br)s1	none
CC(C)=CCCC(C)CN1CCC(N2CCC(C(=O)NC(C)C)CC2)CC1 (stereo unspecified)	Lmaj promast 83 (no result: HCT116 bCat-KO, Insulin prom inh, HCT116 PTEN-null)
COc1cc(/C=N/NC(=O)c2ccc(N(C)S(=O)(=O)c3ccccc3)cc2)cc(OC)c1OC	Lmaj promast 100.1 (no result: Insulin prom up)
CC1(C)C(CSc2nc3ccccc3[nH]2)C1(Cl)Cl (stereo unspecified)	Lmaj promast 73.8 (no result: Insulin prom up, HCT116 bCat-KO, Insulin prom inh, HCT116 PTEN-null)
O=C(NCCSc1ccccc1)c1cncc(Br)c1	Insulin prom inh 75
Cc1cc(C)cc(NC(=S)N2CCC(c3nc4ccccc4s3)CC2)c1	none
CN(C)CCCNCCCCNC(=O)/C=N/O	none (no result: Insulin prom inh)
COc1ccc(C(=O)N/N=C/c2ccc3cccc(OCc4ccccc4)c3n2)cc1	Lmaj promast 65 (no result: Insulin prom inh)
CCOC(=O)N1CCN(C(=O)c2ccc3c(=O)n(CC4CCCO4)c(=S)[nH]c3c2)CC1 (stereo unspecified)	none
O=C(Cn1c(=O)[nH]c2ccccc2c1=O)N1CCN(c2cccc(Cl)c2)CC1	none (no result: HCT116 bCat-KO, Insulin prom inh, HCT116 PTEN-null)
O=C(NC1=NCCS1)c1cccc(NC(=O)c2ccco2)c1	Lmaj promast 99
Cc1cccc(N2CCN(C(=O)c3ccc(NS(=O)(=O)c4c(C)noc4C)cc3)CC2)c1C	Lmaj promast 97.4
COc1ccc(C2CC(c3c(-c4ccccc4)c4cc(Cl)ccc4[nH]c3=O)=NN2S(C)(=O)=O)cc1 (stereo unspecified)	none
CC(C)CCNC(=O)/C=C/c1ccc(Br)cc1	none
Cc1ccc(C)c(-n2c(-c3cccnc3)n[nH]c2=S)c1	none (no result: HCT116 bCat-KO, Insulin prom inh, HCT116 PTEN-null)
CN1C(=O)COc2ccc(C(=O)c3ccccc3C(=O)O)cc21	none (no result: Insulin prom inh)
COc1ccc(C(=O)OCC(=O)Nc2ccc([N+](=O)[O-])cc2OC)c(O)c1	Autophagy HCS active (no result: HCT116 bCat-KO, Insulin prom inh, HCT116 PTEN-null)
Cc1cccc(C)c1N1CCN(S(=O)(=O)c2ccc(F)cc2)CC1	none
COC(=O)N/N=C/c1ccc([N+](=O)[O-])s1	Lmaj promast 68.8
Oc1ccc(Cl)cc1/C=C/c1ccc2cccc(O)c2n1	Lmaj promast 88.6 (no result: Insulin prom up, HCT116 bCat-KO, HCT116 PTEN-null)
CCn1cc(C(=O)OCc2ccccc2)c(=O)c2ccc(C)nc21	Lmaj promast 78

Screening data (PubChem BioAssay)
